GDH-TPI counter-1: counter-screen for M. tuberculosis FBA inhibitors: GDH-TPI coupled enzymes; GDH-TPI coupled enzyme counterscreen, NADH absorbance; inhibition, % at 4.8 µM; actives 1.2% (n = 360,000); in the data active = inhibition above about 30%;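 note: 0% = DMSO wells and 100% = wells lacking the enzyme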
RecA intein inh: inhibitors of M. tuberculosis RecA intein splicing; P9WHJ3; cell-free RecA intein splicing, fluorescence; inhibition, % (concentration not given with the values); actives 0.75% (n = 290,000); AID 2221; in the data active = inhibition above about 30%;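 note: 0% = vehicle wells and 100% = reference inhibitor control wells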
FBA Mtb inh: inhibitors of M. tuberculosis fructose-bisphosphate aldolase; P9WQA3; purified M. tuberculosis FBA, fluorescence read-out; inhibition, % at 1 µM; actives 2.3% (n = 360,000);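 note: 0% = vehicle and 100% = reference inhibitor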
Target sequence (P9WQA3 whole entry, looked up): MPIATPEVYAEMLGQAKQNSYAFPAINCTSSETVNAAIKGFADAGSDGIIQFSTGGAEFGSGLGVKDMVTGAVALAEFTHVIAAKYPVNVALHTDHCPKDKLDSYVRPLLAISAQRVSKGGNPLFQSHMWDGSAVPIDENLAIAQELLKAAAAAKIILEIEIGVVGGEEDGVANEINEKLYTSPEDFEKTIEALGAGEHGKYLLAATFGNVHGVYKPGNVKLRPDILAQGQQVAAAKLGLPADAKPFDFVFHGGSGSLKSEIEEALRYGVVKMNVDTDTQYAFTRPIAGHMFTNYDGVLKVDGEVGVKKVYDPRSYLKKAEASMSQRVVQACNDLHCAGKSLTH
BJeLR lethal: kills HRASV12-expressing BJeLR cells | inhibition, % (concentration not given with the values) | AID 1554 | actives 0.17% (n = 300,000) | BJeLR (HRASV12) viability, CellTiter-Glo ATP luminescence, 48 h; in the data active = inhibition above about 50%
PrPC surface inh: cell surface PrPC inhibition, primary TR-FRET screen; P04156; TR-FRET read-out; inhibition, % at 13.8 µM; actives 0.43% (n = 370,000); in the data active = inhibition above about 24%; note: 0% = median of the test wells and 100% = reference compound wells
Mtb FBA inh conf: confirmation of M. tuberculosis fructose-bisphosphate aldolase inhibitors. shares compounds with FBA Mtb inh. AID 651616. actives 78% (n = 5,600). purified M. tuberculosis FBA, fluorescence read-out. inhibition, % at 1 µM;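 note: 0% = vehicle wells and 100% = reference inhibitor wells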
GDH-TPI counter-2: inhibits GDH-TPI coupling enzymes, flagging Mtb FBA hits; shares compounds with FBA Mtb inh; GDH-TPI coupled enzyme counterscreen, fluorescence; inhibition, % at 1 µM; actives 81% (n = 5,600); AID 652141; in the data active = inhibition above about 10%
GDH-TPI dose: counter-screen for M. tuberculosis FBA inhibitors: GDH-TPI dose response | shares compounds with FBA Mtb inh | GDH-TPI coupled enzyme assay, fluorescence, artifact counterscreen | IC50, µM | actives 79% (n = 170) | AID 652145; call rule not given here
* marks the source's active call; other numbers are inactive results; / = no result given; + = active, no number. A selection: hits, their analogues and other compounds. The true share with any hit is near 4.2%. Cut-off read from the data, not from the text of the source, unless noted: active = inhibition above about 27%; inactive = the rest.

SMILES	GDH-TPI counter-1	RecA intein inh	FBA Mtb inh	BJeLR lethal	PrPC surface inh	Mtb FBA inh conf	GDH-TPI counter-2	others
COc1cc2c(cc1OC)CN(Cc1cccs1)CC2	-3	1	29*	-4	-11	98*	87*
Cc1ccc(OCCNC(=O)c2ccccc2N)cc1	2	2	49*	12	0	+	191*
Cc1ccc([C@H]2C[C@]34CN(Cc5ccccc5)S(=O)(=O)[C@H]3C[C@H]2O4)cc1	/	/	/	/	1	/	/
Cc1ccc(CN2CCCCC(NC(=O)c3cccc([N+](=O)[O-])c3)C2=O)cc1 (stereo unspecified)	/	/	/	/	-3	/	/
CCOC(=O)Cn1cc(CN2C(C(=O)OC)CN(CCO)CCS2(=O)=O)nn1 (stereo unspecified)	/	/	/	/	5	/	/
C#CCN1CC(N(C)CCOC(=O)c2cc3ccccc3[nH]2)CS1(=O)=O (stereo unspecified)	/	/	/	/	-1	/	/
c1ccc(Cn2c(SCC3CCCCC3)nnc2-c2cccnc2)cc1	/	/	/	/	-2	/	/
C[C@H](O)[C@@H]1CN2CCc3ccc(N4CCOCC4)cc3[C@@H]2C[C@@H]1N(C)C(=O)c1ccco1	/	/	/	/	0	/	/
COC(=O)[C@]12C[C@H](CC(=O)N3CCC(c4ccccc4)CC3)C(=O)N(Cc3ccccc3)C1=C[C@H](C1CCCC1)O[C@@H]2C	/	/	/	/	11	/	/
C=C(C)COc1ccc2c(C)c(CC(=O)OC)c(=O)oc2c1C	30	/	89*	/	/	76*	62*
CC(Oc1ccc2c3c(c(=O)oc2c1)CCCC3)C(=O)NCc1cccnc1 (stereo unspecified)	11	-2	71*	-2	-3	+	155*
O=C1/C(=C\c2ccc([N+](=O)[O-])cc2)CCc2ccccc21	16	/	1	1	6	/	/
Fc1cccc(CNC(=S)OC2CCC23CCC(c2ccccc2)CC3)c1 (stereo unspecified)	/	/	/	/	-2	/	/
O=C(NC1CCCCN(Cc2ccc(OC(F)(F)F)cc2)C1=O)c1ccc2ccccc2c1 (stereo unspecified)	/	/	/	/	-1	/	/
CC(=O)OC(C(=O)NCc1ccc2c(c1)OCO2)c1ccccc1Cl (stereo unspecified)	4	0	105*	-6	4	120*	92*
O=C(CSc1nnc(-c2ccncc2)n1-c1ccccc1)Nc1cccc2ccccc12	/	/	/	/	13	/	/
COc1ccc(S(=O)(=O)NCCc2cn3nc(C)c(C)nc3n2)cc1F	9	-166	61*	0	-12	+	149*
CCN1C(=O)[C@H]2[C@@H](c3ccc(-c4ccc(OC)cc4)c(OC)c3)N[C@@](C)(C(=O)OC)[C@H]2C1=O	1	-1	35*	-17	-5	39*	43*
O=c1[nH]cnc2cc(-c3ccccc3)sc12	10	10	2	10	-1	/	/
CC1(C)Oc2cc3oc(C(=O)O)cc(=O)c3cc2-c2ccccc21	19	/	95*	/	5	19	6
COc1ccc(-c2c[n+]3c4n2CCCCC4=C(c2ccc(Br)cc2)C3)cc1	8	24	75*	-2	-1	136*	105*
CCN(CC)CCCNC(=O)CCC(=O)Nc1ccc2nc(N3CCCCC3)cc(C)c2c1	7	-8	108*	-3	-10	87*	95*
CCOC(=O)C1CCN(C(=O)c2cnn3c(C)cc(C)nc23)CC1	10	0	35*	4	0	76*	55*
COC(=O)[C@]1(C)N[C@H](c2ccc(-c3cccc(Cl)c3)cc2)[C@@H]2C(=O)N(C)C(=O)[C@@H]21	-4	/	1	/	4	/	/
COc1cccc(/C=N/NC(=O)c2[nH]nc3c2CCc2ccccc2-3)c1	-1	4	0	30	5	/	/
SMILES	GDH-TPI counter-1	RecA intein inh	FBA Mtb inh	BJeLR lethal	PrPC surface inh	Mtb FBA inh conf	GDH-TPI counter-2	others
CN1C(=O)c2ccc(NC(=O)CCS(=O)(=O)c3ccccc3)cc2C1=O	4	-3	35*	0	4	83*	61*
Clc1nc(Oc2ccccc2)nc(-c2cn(-c3ccccc3)c3ccccc23)n1	14	6	56*	7	10	45*	40*
COc1ccc2oc(C(=O)OCC(=O)NC3CCS(=O)(=O)C3)c(C)c2c1 (stereo unspecified)	6	/	53*	/	9	167*	104*
COc1cc2ccnc(C=O)c2cc1OC	14	/	5	/	/	/	/
C=CCn1c(C(C)NC(=O)c2cccc(C)c2)n[nH]c1=S (stereo unspecified)	10	-1	2	-3	6	/	/
O=C(COc1ccc2oc(-c3ccccc3)cc(=O)c2c1)NCc1ccco1	6	-3	30*	-1	/	90*	69*
O=C(N/N=C/C=C/c1ccccc1)c1cccnc1	25	-8	1	1	-12	/	/
COc1ccc(OC(=O)COc2cccc(C)c2)cc1	-2	5	0	0	10	/	/
CCCc1cc(=O)oc2cc(OCc3nn[nH]n3)ccc12	15	-2	34*	-1	-1	57*	36*
COCCNC(=O)C[C@H]1CC[C@H]2[C@@H](COc3ccc(NS(=O)(=O)c4ccc(Cl)cc4)cc3C(=O)N2C)O1	/	/	/	/	6	/	/
CNC(=O)c1sc(-c2cccnc2)nc1C	7	3	1	-6	-10	/	/
CN(C)c1ccc2c(O)cc(=O)n(C)c2c1	18	-9	37*	5	-5	29*	25*
COc1ccc2oc(-c3ccccc3)c(C(=O)N3CCOCC3)c2c1	11	-3	40*	4	-8	72*	48*
COc1ccc2[nH]c(C(=O)O)c(CCC(=O)O)c2c1	-1	2	42*	2	-2	78*	59*
CCOC(=O)c1csc(NC(=O)C2CCCN(S(=O)(=O)c3ccc([N+](=O)[O-])cc3)C2)n1 (stereo unspecified)	/	/	/	/	-16	/	/
COc1ccc(-c2c(NC(=O)c3ccco3)oc3c(C)cccc3c2=O)cc1	18	0	53*	-3	6	2	-2
O=C(NCCCc1ccccc1)OC1CCC12CCC(c1ccccc1)CC2 (stereo unspecified)	/	/	/	/	-2	/	/
CCOC(=O)C/C(C)=N\Nc1nc(-c2ccccc2)cs1	14	0	69*	7	1	54*	42*
C[C@]12c3[nH]c4cc(-c5ccco5)ccc4c3CCN1C(=O)[C@@H](CC(=O)NCCCn1ccnc1)C[C@@H]2C(=O)N1CCOCC1	10	/	28*	/	/	-6	-5
COc1ccc2cc(C(=O)C3CCCN(C(=O)c4cnn(C(C)C)c4)C3)ccc2c1 (stereo unspecified)	14	2	105*	-6	5	50*	39*
COc1ccc2nc(NCCCNC(=O)c3cc(OC)c(OC)c(OC)c3)c(C#N)cc2c1	8	-393	32*	0	-13	13	-5	GDH-TPI dose=4.4*
CCOP(=O)(OCC)c1nc(-c2ccc(C)cc2)oc1NCc1ccccc1	-4	1	84*	-3	1	172*	186*
CCOC(=O)CCc1c(C)c2ccc(OCC(=O)N(CC)CC)c(C)c2oc1=O	0	0	76*	4	-1	18	20*

Screening data as filed in PubChem BioAssay.
